Broadly, the inhibition is the change of the read-out against control, counted positive when it falls.

Hit rate of the full screen: of about 330,000 compounds, about 10,000 (3%) were called active. The sample as a whole holds a higher share of actives than the screen did. A number with no mark means an inactive call.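 The calls were made as follows: active = inhibition of at least 50% at 8 µM in the primary screen; inactive = the rest.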

Data on 87 compounds can be found in PubChem BioAssay AID485346 (Sanford-Burnham Center for Chemical Genomics, 2010).

Sequence of Protein Mdm4 (Homo sapiens) + E3 ubiquitin-protein ligase Mdm2 (Homo sapiens) (O15151 whole entry, looked up): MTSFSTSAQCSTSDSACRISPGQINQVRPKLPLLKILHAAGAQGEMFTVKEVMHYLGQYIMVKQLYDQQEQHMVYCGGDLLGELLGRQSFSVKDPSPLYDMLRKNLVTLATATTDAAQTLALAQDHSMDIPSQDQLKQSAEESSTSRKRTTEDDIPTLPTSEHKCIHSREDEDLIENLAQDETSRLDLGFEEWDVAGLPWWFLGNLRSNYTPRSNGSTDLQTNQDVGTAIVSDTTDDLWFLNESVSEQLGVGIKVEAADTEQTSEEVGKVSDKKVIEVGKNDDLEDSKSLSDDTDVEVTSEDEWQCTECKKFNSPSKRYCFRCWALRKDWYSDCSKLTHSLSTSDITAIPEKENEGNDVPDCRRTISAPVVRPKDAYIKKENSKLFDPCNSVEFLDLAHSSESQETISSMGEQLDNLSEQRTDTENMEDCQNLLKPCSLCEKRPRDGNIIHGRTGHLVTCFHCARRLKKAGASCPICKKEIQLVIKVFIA
Sequence of Protein Mdm4 (Homo sapiens) + E3 ubiquitin-protein ligase Mdm2 (Homo sapiens) (Q00987 whole entry, looked up): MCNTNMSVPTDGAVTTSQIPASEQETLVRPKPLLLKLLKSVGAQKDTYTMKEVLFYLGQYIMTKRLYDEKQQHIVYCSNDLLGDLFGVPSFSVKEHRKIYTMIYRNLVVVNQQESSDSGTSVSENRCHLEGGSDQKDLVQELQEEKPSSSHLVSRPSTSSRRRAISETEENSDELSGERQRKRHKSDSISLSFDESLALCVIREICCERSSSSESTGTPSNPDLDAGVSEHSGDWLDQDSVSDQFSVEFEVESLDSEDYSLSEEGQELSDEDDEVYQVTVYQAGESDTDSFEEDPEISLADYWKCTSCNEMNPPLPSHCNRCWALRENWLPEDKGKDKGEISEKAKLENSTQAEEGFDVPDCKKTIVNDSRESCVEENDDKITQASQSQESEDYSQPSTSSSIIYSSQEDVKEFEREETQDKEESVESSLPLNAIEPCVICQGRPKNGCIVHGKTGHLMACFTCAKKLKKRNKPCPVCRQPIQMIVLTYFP

The experiment addresses Protein Mdm4 (Homo sapiens) + E3 ubiquitin-protein ligase Mdm2 (Homo sapiens) (UniProt O15151+Q00987). Kind of experiment: disruptors of Mdm2/MdmX RING complex – cell-based, luminescence, split luciferase, SaOS-2, uHTS, primary screen (AID 485346). The settings on record: SaOS-2 split-luciferase Mdm2/MdmX complementation, at 8 µM, hits give high values.
Consider `O=C(CC1C(=O)NCCN1CC(c1ccccc1)c1ccccc1)NCC1CCOCC1` (configuration not stated), for which the inhibition was 15.7%.

As for `CC(C)NC(=O)N1CCN(c2ccncc2S(=O)(=O)N2CCCCC2)CC1`, the inhibition is 14.5%.

As to `CN(C)CCCNC(=O)/C=C/c1ccc(OCc2c(F)cccc2Cl)cc1`, the inhibition was 41.4%.

In the case of `CC(C(=O)N1CCN(c2ccccc2F)CC1)c1ccc([N+](=O)[O-])cc1` (configuration not stated), the inhibition is -3.99%.

On to `O=C(CN1CCCCC1)NC(=O)Nc1ccccc1F`, for which the inhibition was 12.7%.

In the case of `COc1cc2c(cc1OC)CN(C(C)C(=O)Nc1cccc(S(=O)(=O)N3CCOCC3)c1)CC2` (configuration not stated), the inhibition is 21.6%.

Turning to `Nc1cccc2c1C(=O)N(Cc1nnc(-c3ccccc3Br)o1)C2=O`, the inhibition is 2.07%.

Turning to `CCCC1C(=O)N2C(N(C)C)=Nc3ccc(C)cc3N2C1=O` (configuration not stated), the inhibition was 15.1%.

Regarding `N#Cc1cccc(CSc2ncnc(N)n2)c1`, the inhibition was 7.81%.

As to `CN(c1ccccc1)S(=O)(=O)c1cc(C(=O)N2CCN(c3ncccn3)CC2)ccc1Cl`, the inhibition was 77.3% (active).

In the case of `Nc1cc(N2CCCCCC2)c2nonc2c1[N+](=O)[O-]`, the inhibition is 25.5%.

As to `Cc1ccc2sc(N(CCN(C)C)C(=O)/C=C/c3cccs3)nc2c1C`, the inhibition is 52.3% (active).

Regarding `Nn1cnnc1N/N=C/c1cc([N+](=O)[O-])c(Cl)cc1Cl`, the inhibition was -3.78%.

Consider `CCNC(=O)c1c(O)c2cccc3c2n(c1=O)CC3`, for which the inhibition is 80.5% (active).

As to `Cc1cccc(NC(=S)NCc2ccc3[nH]c4c(c3c2)CCCC4)c1`, the inhibition was 63.6% (active).

With `COc1ccc(/C=C2/SC(=O)N(CCCCCC(=O)Nc3ccccc3C(=O)O)C2=S)cc1`, the inhibition is -4.65%.

In the case of `CCOC(=O)N1CCN(C(=O)c2ccc3c(c2)N(Cc2ccc(C)cc2)CCS3)CC1`, the inhibition is 6.09%.

`O=C(CN1C(=O)C2C3CCC(C3)C2C1=O)Oc1ccc2ccccc2c1` (configuration not stated): the inhibition was 12%.

Regarding `CCN(CCCNC(=O)CCn1c(=O)[nH]c2ccsc2c1=O)c1ccccc1`, the inhibition is 0.795%.

Turning to `COc1ccc(-c2cc(C3CCN(c4ncccc4[N+](=O)[O-])CC3)[nH]n2)cc1`, the inhibition is 56.4% (active).

As for `CN(C)c1nc2n(c(=O)n1)CCO2`, the inhibition is -0.85%.

As for `NC(=O)c1c(NC(=O)CSc2nnc(-c3ccco3)n2N)sc2c1CCCC2`, the inhibition was 22.2%.

`CCOC(=O)C1=C(C)N=c2s/c(=C\C(=O)OC)c(=O)n2C1c1ccc(OC)cc1` (configuration not stated): the inhibition was 12.2%.

Regarding `Cc1onc(-c2c(F)cccc2Cl)c1C(=O)N(C)CC(=O)Nc1cccc(F)c1`, the inhibition is -8.71%.

As for `Cn1cc([N+](=O)[O-])c(C(=O)Nc2ccc3c(c2)OCCO3)n1`, the inhibition is 15.1%.

Consider `NC(=O)c1nsc(C(=O)N(CC(=O)NCc2ccc(F)cc2)Cc2ccco2)c1N`, for which the inhibition is 9.54%.

As to `CCCn1c(N)c(C(=O)CSc2nnc3n2CCCCC3)c(=O)[nH]c1=O`, the inhibition is 2.64%.

`O=C(C1CCC(=O)N(C2CC2)C1)N1CCN(c2ccc(Cl)cc2)CC1` (configuration not stated): the inhibition was -4.59%.

`COc1ccc(CCNC(=S)N2CCN(S(=O)(=O)c3ccc(F)cc3)CC2)cc1`: the inhibition is 27.9%.

Take `CCC(=O)N(CCc1ccccc1)Cc1cc2cc(C)ccc2[nH]c1=O`: the inhibition is -5.57%.

For `O=C(c1ccc(-n2cnnn2)cc1)N1CCN(C(c2ccccc2)c2ccccc2)CC1`, the inhibition is 12.3%.

With `Cc1ccc(-c2csc(NC(=O)Cn3[nH]c(=O)c4ccccc4c3=O)n2)cc1`, the inhibition is 31.2%.

On to `Cc1nc(/N=C(\N)NC(=O)NC2CCCCC2)nc2ccccc12`, for which the inhibition was 53% (active).

In the case of `CCCCn1ccnc1C(=O)c1cccc(S(=O)(=O)N2c3ccccc3CC2C)c1` (configuration not stated), the inhibition is 55.3% (active).

As to `CC1CC(=S)Nc2ccccc2N1Cc1ccccc1` (configuration not stated), the inhibition was 18.7%.

On to `CCOC(=O)N1CCN(Cc2nc3ccc([N+](=O)[O-])cc3c(=O)n2-c2cccc(OC)c2)CC1`, for which the inhibition was 16.7%.

`COc1cc(N)c(Cl)cc1C(=O)OCC(=O)c1ccc2c(c1)NC(=O)CO2`: the inhibition was 18.8%.

`O=C(CCNS(=O)(=O)c1ccc(Br)cc1)NCC1CCCO1` (configuration not stated): the inhibition was -4.62%.

Consider `COc1cc(NC(=O)c2ccc(CNc3c(N4CCCC4)c(=O)c3=O)cc2)cc(OC)c1OC`, for which the inhibition is -9.99%.

For `O=C(COC(=O)C1(c2ccc(F)cc2)CCCC1)N1CCNC1=O`, the inhibition is 1.73%.

In the case of `COc1ccc(C(=O)N2CC3(C)CC2CC(C)(C)C3)cc1OC` (configuration not stated), the inhibition was 16.7%.

With `COc1ccc(COC(=O)NC(C(=O)O)c2ccccc2)cc1` (configuration not stated), the inhibition was 7.43%.

Regarding `CCN(CC)S(=O)(=O)c1ccc(Cl)c(NC(=O)c2ccncc2)c1`, the inhibition is 11.7%.

As for `CCOC(=O)c1c(NC(=O)c2ccc(S(=O)(=O)N(C)CC3CCCO3)cc2)sc2c1CC(C)(C)NC2(C)C` (configuration not stated), the inhibition was 79.5% (active).

For `O=c1[nH]c(/C=C\c2cccc(C(F)(F)F)c2)nc(O)c1[N+](=O)[O-]`, the inhibition is -7.22%.

For the compound `Cc1cc(C)n2nc(C(=O)OC(C)C(=O)c3cc(C)c(C)cc3C)nc2n1` (configuration not stated), the inhibition was 1.62%.

With `O=C(CN1CCN(S(=O)(=O)c2ccc3ccccc3c2)CC1)NC(=O)NC1CCCCC1`, the inhibition is 40.4%.

Regarding `CN(C)c1ccc2c(=O)[nH][nH]c(=O)c2c1`, the inhibition is 4.05%.

Take `CCCOc1ccccc1C1CC(=O)Nc2cc3c(cc21)OCO3` (configuration not stated): the inhibition was 56% (active).

For the compound `Cc1cc(C)cc(NC(=O)Cn2cnc3c(nnn3Cc3ccc(F)cc3)c2=O)c1`, the inhibition was 64.8% (active).

Take `CCOc1ccc(/C=C2\SC(=S)N(NC(=O)c3ccncc3)C2=O)cc1OC`: the inhibition was -7.45%.

With `CCN1CCN(c2ccc(S(=O)(=O)N3CCCCC3)cc2NC(=O)Cc2c(Cl)cccc2Cl)CC1`, the inhibition was 65.1% (active).

Consider `O=[N+]([O-])c1cccc2ncccc12`, for which the inhibition was 10.6%.

For `O=C(CCCN1C(=O)/C(=C/c2ccco2)SC1=S)Nc1ccccc1`, the inhibition was 68.6% (active).

With `Cn1cc([N+](=O)[O-])c(C(=O)Nc2cnn(Cc3ccc(F)cc3)c2)n1`, the inhibition is 61.3% (active).

Turning to `COc1ccc(C2c3[nH]c4ccccc4c3C[C@H]3C(=O)N(CC(C)C)CC(=O)N23)c(OC)c1` (some centres not stated), the inhibition is 13.6%.

`O=C1CN(C(=O)c2ccccc2F)C(c2ccc(F)cc2)c2cc(F)ccc2N1` (configuration not stated): the inhibition was -22.4%.

For the compound `CC1CCN(C(=O)c2ccc(S(=O)(=O)Cc3cc(F)ccc3F)c([N+](=O)[O-])c2)CC1`, the inhibition was 68.4% (active).

On to `Oc1ccc(/C=N/Nc2nc(-c3ccccc3F)nc3ccccc23)c(O)c1`, for which the inhibition is 69% (active).

`COc1ccc(C(=O)C2CCCN(Cc3cccn3-c3ccccn3)C2)c(C)c1` (configuration not stated): the inhibition was 46.4%.

As to `COc1ccccc1NC(=O)c1c(Br)cnn1C`, the inhibition was -30.1%.

With `COc1ccc(C2=Nn3c(nnc3-c3ccccc3OC)SC2)cc1OC1CCCC1`, the inhibition is 88.2% (active).

As to `CC1CCCCC12NC(=O)N(CC(=O)OCc1c(F)cccc1Cl)C2=O` (configuration not stated), the inhibition was 2.6%.

On to `CCCC(=O)Nc1ccc(C(=O)N/N=C/c2ccc[nH]2)cc1`, for which the inhibition was 70.3% (active).

On to `Cc1cccc(C(=O)Nc2ccc(CC(=O)O)cc2)c1`, for which the inhibition was -7.55%.

For the compound `Cc1cc(C(=O)N/N=C/c2ccccn2)c2ccccc2n1`, the inhibition is -15.6%.

As for `COc1ccccc1NC(=O)C1CCN(C(=O)c2ccc(C(C)(C)C)cc2)CC1`, the inhibition is 28.8%.

As for `Cc1nc2c(C(=O)NCc3cccs3)cnn2c(C)c1Cc1ccc(F)cc1`, the inhibition is 5.96%.

Turning to `COc1ccc(-c2nnc(NC(=O)CS(=O)(=O)c3ccc(Cl)cc3)o2)c(OC)c1`, the inhibition was -3.12%.

In the case of `Cc1ccc(Nc2nc(N)nc(CSc3nnc(C)s3)n2)cc1`, the inhibition was -6.62%.

For `CCOc1ccccc1C(=O)NC1CC2CCCC(C1)N2Cc1ccccc1` (configuration not stated), the inhibition is -3.94%.

In the case of `Cc1cccc(NC(=O)c2nc[nH]c2C(=O)NCC(=O)OCc2ccccc2)c1`, the inhibition was 10.4%.

With `COc1cc(Cl)c(C)cc1NC(=O)[C@@H]1CCCN1C(=O)c1cccs1`, the inhibition was 6.14%.

On to `CCOc1ccc(CCNC(=O)CSc2cc(=O)n(C)c3ccc(Cl)cc23)cc1OCC`, for which the inhibition was 4.16%.

On to `COCCn1c(C)cc(C(=O)CN2c3cccc4cccc(c34)S2(=O)=O)c1C`, for which the inhibition was 5.95%.

Turning to `O=C(O)CC12CC3CC(C1)CC(n1ncc(NCc4ccc(F)cc4)c(Cl)c1=O)(C3)C2`, the inhibition was -8.77%.

For the compound `c1ccc(-c2cc(-c3ccccc3)[nH]n2)cc1`, the inhibition was -145%.

For `O=C(CCc1ccc(S(=O)(=O)N2CCOCC2)cc1)NN=C1CCCCCCC1`, the inhibition is 21.1%.

`CSCCC(NS(=O)(=O)c1ccccc1F)C(=O)N1CC=C(c2ccccc2)CC1` (configuration not stated): the inhibition is -11.8%.

Turning to `CCCCN(CC(=O)Nc1cccc(S(=O)(=O)N2CCCC2)c1)Cc1nc2ccccc2c(=O)[nH]1`, the inhibition was 15.4%.

For the compound `COCCN1C(=O)N[C@@H](c2ccccc2)C(C(=O)OC)=C1C`, the inhibition was -16.5%.

Regarding `COc1ccc(C2C(C(C)=O)=C(O)C(=O)N2CCc2c[nH]c3ccccc23)cc1` (configuration not stated), the inhibition is -16.3%.

For the compound `CCn1nc(C(=O)NNC(=O)C2CSC3(C)CCC(=O)N23)c2ccccc2c1=O` (configuration not stated), the inhibition was 25.6%.

On to `C=CCC[C@H](Cc1ccc(F)cc1)C(=O)OC[C@@H](NC(=O)[C@@H](CC=C)CC(=O)N[C@H](CO)Cc1ccccc1)C(C)(C)C`, for which the inhibition is 46.7%.

As to `CC1=C(C(N)=O)C(c2ccc3c(c2)OCO3)n2nc(-c3cccc(C)c3)nc2N1` (configuration not stated), the inhibition is 7.35%.

`Cn1nccc1C(=O)NC1CCCc2c1cnn2-c1ccccc1F` (configuration not stated): the inhibition was -1.1%.

Consider `NC(=O)CC(NC(=O)Cc1ccc(Br)cc1)c1ccc(NC2CC3CCC2C3)c([N+](=O)[O-])c1` (configuration not stated), for which the inhibition was 9.79%.
